# Reference: PubChem BioAssay (NCATS)
# Values without a mark were called inactive. Records with an inconclusive call do not appear. The source made the active and inactive calls. Unless noted, calls come from the whole dose curve; as a rule, active = well fitted curve in either direction with a large enough effect (not every such curve was filed as active); inconclusive = small, poorly fitted or top-dose-only effect, or another doubt; inactive = flat fitted curve, though single readings scatter.
# Columns and labels:
# [1] = biological target: Lysosomal acid glucosylceramidase (Homo sapiens) (UniProt P04062); assay: Glucocerebrosidase-p2 (AID 348; in the data active = potency below about 10 µM; note: potency is the fitted concentration of half-maximal effect); conditions: purified GBA, blue fluorogenic substrate, 40 min
# How it was run: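 Normal human glucocerebrosidase (0.2 nM) with blue fluorogenic substrate (80 uM final) in citrate/phosphate pH 5.9 with 10mM sodium taurocholate, 0.01% tween-20; 40 min RT, NaOH/glycine stop; fluorescence Ex 365/Em 440; AC50 from a titration from 0.6 nM upwards.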
# [2] = AP1 Signaling Pathway (AID 357); conditions: ME-180 AP-1-bla reporter, EGF-induced, beta-lactamase ratio, 5 h; at 7.69 µM (top of the series) unless noted;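 note: ME-180 reporter cells stimulated with EGF at its EC50 level; % is set by controls: 0 for no effect and ±100 for the full control effect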
# How it was run: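 A ratiometric CCF4 readout (405 nm excitation; 460 and 530 nm emission) quantified AP-1-driven beta-lactamase in ME-180 cells after 5 h with compound and EC50 EGF; AC50 values were derived for activators and inhibitors.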
# [3] = biological target: Glucocorticoid receptor (Homo sapiens) (UniProt P04150); assay: GR-GFP Redistribution (AID 450;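 active = compounds whose dose series gives a full or clear partial fitted curve of increased nuclear translocation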; note: potency is the fitted concentration of half-maximal effect); conditions: U2OS GR-GFP nuclear translocation, laser cytometry, 2 h
# [4] = biological target: Glucocorticoid receptor (Homo sapiens) (UniProt P04150); assay: GR-EFC Redistribution (AID 451; calls by dose curve; note: potency is the fitted concentration of half-maximal effect); conditions: CHO-K1 GR-EFC translocation, beta-gal luminescence, 2 h
# How it was run: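 CHO-K1 cells stably expressing nuclear-localized β-gal enzyme acceptor and GR fused C-terminally to the enzyme donor fragment; ligand-driven nuclear translocation restores β-gal by complementation. Compounds titrated up to 46 uM final, 2 h at 37 °C; luminescence read.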
# [5] = biological target: Mitogen-activated protein kinase 10 (Mus musculus) (UniProt Q61831); assay: JNK3 AlphaScreen Assay (AID 530); conditions: JNK3 lysate, c-Jun phosphorylation; series mostly up to 57.1 µM;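 note: kinase came from lysate of stimulated human HepG2 cells; signal reports phosphorylation of biotinylated GST-cJun 1-79 at Ser73 with 10 µM ATP; % is set by controls: 0 for no effect and ±100 for the full control effect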
# How it was run: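 Phosphorylation of biotinylated GST-cJun(1-79) at Ser73 is measured by AlphaScreen proximity luminescence. Enzyme is JNK3 in HepG2 lysates activated with interleukin-1beta and tumor necrosis factor alpha; ATP is 10 uM final.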
# [6] = qHTS Assay for Identification of Small Molecule Agonists for Hypoxia Response Element Signaling Pathway (AID 914; active = well fitted activation curve with a large enough effect in the signal ratio, with a control signal flat, not every such curve was filed as active; the % refers to the signal ratio; note: potency is the fitted concentration of half-maximal effect; for activation: % of control where 0% means no effect); conditions: ME-180 HRE-bla reporter, beta-lactamase ratio, CoCl2, 17 h; activation: hits give high values
# How it was run: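 A beta-lactamase reporter under hypoxia response element control in ME-180 cells served as the system. Compound titrations plus EC50 CoCl2 ran 17 h at 37 degrees Celsius; AC50 values were fitted from %Activity.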
# [7] = Primary qHTS for small molecule stabilizers of the endoplasmic reticulum resident proteome: Secreted ER Calcium Modulated Protein (SERCaMP) assay (AID 1508630; active = well fitted curve in the direction sought with a large enough effect; an effect the other way counts as inactive or inconclusive; note: % is set by controls: 0 for no effect and ±100 for the full control effect); conditions: SH-SY5Y GLuc-SERCaMP (Gaussia luciferase released on ER calcium loss) secretion, thapsigargin, luminescence; series mostly up to 38.4 µM
# How it was run: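 The SH-SY5Y reporter protocol was run at 3 concentrations up to 38.3 uM (primary) or 11 concentrations (follow-up): 16 h compound, 100 nM thapsigargin for 4 h, then extracellular luciferase luminescence.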
# [8] = biological target: Cytochrome P450 1A2 (Homo sapiens) (UniProt P05177); assay: p450-cyp1a2 (AID 410; calls by dose curve; note: potency is the fitted concentration of half-maximal effect;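 for activity change, negative = inhibition: -100% = full effect of reference inhibitor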); conditions: recombinant CYP1A2, luciferin-ME demethylation, luminescence; series mostly up to 57 µM
# How it was run: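 O-Demethylation of luciferin 6' methyl ether by human CYP1A2 is monitored as luciferase luminescence. Substrate sits at Km (100uM); enzyme is 20nM. Values are scaled to 57 uM furafylline as maximal inhibition.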
# [9] = NFAT Signaling Pathway (AID 444); conditions: Jurkat NFAT-bla M1, carbachol, beta-lactamase ratio, 5 h; at 7.69 µM (top of the series) unless noted;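 note: carbachol stimulus at about its EC50 of 1 µM final; % is set by controls: 0 for no effect and ±100 for the full control effect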
# How it was run: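 Jurkat cells carrying an NFAT-driven β-lactamase reporter and co-transfected muscarinic M1 receptor were treated with compound plus carbachol (1 uM final, an EC50 level) for 5 h at 37 °C. CCF4 loading followed for 1 h at RT; 460/530 nm ratio gave %activity.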
# [10] = Stat Signaling Pathway (AID 446); conditions: ME-180 (cervical carcinoma) SIE beta-lactamase reporter, IL-6 stimulated, 5 h; at 7.69 µM (top of the series) unless noted
# How it was run: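 Overnight-plated ME-180 cells bearing a STAT Inducible Element beta-lactamase reporter; 5 h co-exposure to compound and 40 pM IL-6; values normalized to 300 pM IL-6 and 125 nM JAK inhibitor controls.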
# [11] = biological target: 3',5'-cyclic-AMP phosphodiesterase 4B (Homo sapiens) (UniProt Q07343); assay: qHTS Assay for Inhibitors of PDE-IV (AID 607; active = well fitted activation curve with a large enough effect in the main read-out, with a control signal flat, not every such curve was filed as active; note: % of control where 0% means no effect); conditions: HEK293 ACTOne CNG channel cells, membrane potential fluorescence; series mostly up to 22.9 µM
# How it was run: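 Live HEK293 cells with a modified cyclic nucleotide-gated (CNG) channel report intracellular cAMP via membrane-potential dye fluorescence (ex 535/em 590 nm). Endogenous PDE-IV was targeted. Compounds were tested at up to 22.9 uM final; RO 20-1724 100 uM served as control.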
# [12] = biological target: Cytochrome P450 3A4 (Homo sapiens) (UniProt P08684); assay: qHTS Assay for Activators of Cytochrome P450 3A4 (AID 885; active = well fitted curve in the direction sought with a large enough effect; an effect the other way counts as inactive or inconclusive; note: nearly all actives have a fitted effect of over 65% in size); conditions: recombinant CYP3A4, Luciferin-PPXE luminescence, 60 min; series mostly up to 57.1 µM
# How it was run: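 Using 20nM recombinant human CYP3A4 in potassium phosphate (200mM), substrate Luciferin-PPXE at 25uM, luminescent luciferin detection followed a 60-min RT NADPH reaction; data scaled to 57 uM ketoconazole.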
# [13] = biological target: Cytochrome P450 3A4 (Homo sapiens) (UniProt P08684); assay: qHTS Assay for Inhibitors and Substrates of Cytochrome P450 3A4 (AID 884; active = well fitted curve in the direction sought with a large enough effect; an effect the other way counts as inactive or inconclusive; note: potency is the fitted concentration of half-maximal effect; nearly all actives have a fitted effect of over 50% in size); conditions: recombinant CYP3A4, Luciferin-PPXE luminescence; series mostly up to 57.1 µM
# How it was run: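 Luminescent readout of luciferin produced by CYP3A4 (20 nM) dealkylation of Luciferin-PPXE, 25 uM (its KM). NADPH-driven reaction ran 60 min at RT after 10 min compound preincubation; data scaled to 57 uM ketoconazole as 100% inhibition.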
# [14] = biological target: Cytochrome P450 2C19 (Homo sapiens) (UniProt P33261); assay: qHTS Assay for Inhibitors and Substrates of Cytochrome P450 2C19 (AID 899; active = well fitted curve in the direction sought with a large enough effect; an effect the other way counts as inactive or inconclusive; note: potency is the fitted concentration of half-maximal effect; nearly all actives have a fitted effect of over 60% in size); conditions: recombinant CYP2C19, luciferin-H EGE luminescence; series mostly up to 57.1 µM
# How it was run: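 NADPH-dependent conversion of Luciferin-H EGE (10uM, at KM) by 5nM enzyme in 50mM KPO4, 60 min at 37C following 10 min compound preincubation. Stopped with luciferin detection buffer; luminescence read after 20 min.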
# [15] = Confirmation and Secondary Assay for Modulators of Hemoglobin Beta Chain Splicing at IVS2 654 locus (AID 910; active = well fitted curve in the direction sought with a large enough effect; an effect the other way counts as inactive or inconclusive;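 note: per-well total GFP intensity by laser scanning cytometry after 2-day treatment; % of control where 0% means no effect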); conditions: HeLa EGFP-654 splicing reporter, GFP fluorescence, 48 h; series mostly up to 38.3 µM
# How it was run: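 HeLa cells stably carrying EGFP interrupted by mutant beta-globin IVS2-654 intron (CMV-driven) were treated with compound for 2 days at 37C; corrected splicing was scored as total peak GFP intensity per well (488 nm excitation, 500-520 nm emission).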
# [16] = biological target: Ubiquitin carboxyl-terminal hydrolase 1 (Homo sapiens) (UniProt O94782); assay: Inhibitors of USP1/UAF1: Pilot qHTS (AID 504865; active = well fitted curve in the direction sought with a large enough effect; an effect the other way counts as inactive or inconclusive;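 note: rhodamine fluorescence freed from ubiquitin-rhodamine substrate followed over time; top concentration of the series differs between compounds; % is set by controls: 0 for no effect and ±100 for the full control effect; nearly all actives have a fitted effect of over 35% in size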); conditions: purified USP1/UAF1, Ub-rhodamine cleavage fluorescence; series mostly up to 54.9 µM
# How it was run: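 In 50mM HEPES pH 7.8 containing 0.5mM EDTA, 1mM TCEP, 0.1 mg/ml BSA and 0.01% Tween-20, 1nM USP1/UAF1 is exposed to compound for 15 min, then Ub-Rho (150nM final) is added and fluorescence is read over time.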
# Sequence of Cytochrome P450 1A2 (Homo sapiens) (P05177 whole entry, looked up): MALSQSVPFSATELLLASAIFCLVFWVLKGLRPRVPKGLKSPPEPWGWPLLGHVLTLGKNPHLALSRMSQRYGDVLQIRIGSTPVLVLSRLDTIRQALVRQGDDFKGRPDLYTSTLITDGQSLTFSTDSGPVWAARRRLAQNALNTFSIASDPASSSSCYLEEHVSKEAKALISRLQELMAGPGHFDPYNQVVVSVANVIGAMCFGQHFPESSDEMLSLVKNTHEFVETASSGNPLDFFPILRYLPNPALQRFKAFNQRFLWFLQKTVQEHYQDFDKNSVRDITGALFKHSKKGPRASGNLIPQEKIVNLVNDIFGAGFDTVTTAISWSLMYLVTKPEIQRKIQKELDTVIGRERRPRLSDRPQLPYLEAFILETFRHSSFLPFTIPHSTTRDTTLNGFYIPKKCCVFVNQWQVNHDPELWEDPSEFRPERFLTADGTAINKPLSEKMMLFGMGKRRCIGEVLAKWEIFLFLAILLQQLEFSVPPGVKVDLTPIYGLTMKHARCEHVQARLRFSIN
# Sequence of Glucocorticoid receptor (Homo sapiens) (P04150 whole entry, looked up, the tested form may be a part): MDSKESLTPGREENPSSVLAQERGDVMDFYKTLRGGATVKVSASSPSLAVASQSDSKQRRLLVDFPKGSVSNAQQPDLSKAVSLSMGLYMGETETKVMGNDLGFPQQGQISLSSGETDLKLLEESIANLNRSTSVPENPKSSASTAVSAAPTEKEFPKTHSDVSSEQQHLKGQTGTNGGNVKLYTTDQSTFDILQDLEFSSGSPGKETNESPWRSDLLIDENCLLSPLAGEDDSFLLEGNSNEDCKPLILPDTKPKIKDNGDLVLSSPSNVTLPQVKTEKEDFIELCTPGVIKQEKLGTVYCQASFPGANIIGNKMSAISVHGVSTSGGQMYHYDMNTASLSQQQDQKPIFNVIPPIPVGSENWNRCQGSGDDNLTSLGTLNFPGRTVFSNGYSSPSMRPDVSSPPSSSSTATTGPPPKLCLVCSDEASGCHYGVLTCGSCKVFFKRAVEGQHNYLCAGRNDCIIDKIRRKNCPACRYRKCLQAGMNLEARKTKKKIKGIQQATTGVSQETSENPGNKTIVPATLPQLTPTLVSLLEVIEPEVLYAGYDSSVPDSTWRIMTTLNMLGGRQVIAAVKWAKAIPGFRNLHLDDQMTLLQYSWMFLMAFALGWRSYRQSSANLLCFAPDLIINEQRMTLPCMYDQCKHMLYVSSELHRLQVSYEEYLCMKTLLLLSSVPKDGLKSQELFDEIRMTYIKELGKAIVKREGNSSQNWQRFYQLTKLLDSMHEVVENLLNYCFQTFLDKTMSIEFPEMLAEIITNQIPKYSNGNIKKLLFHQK
# Sequence of Cytochrome P450 3A4 (Homo sapiens) (P08684 whole entry, looked up): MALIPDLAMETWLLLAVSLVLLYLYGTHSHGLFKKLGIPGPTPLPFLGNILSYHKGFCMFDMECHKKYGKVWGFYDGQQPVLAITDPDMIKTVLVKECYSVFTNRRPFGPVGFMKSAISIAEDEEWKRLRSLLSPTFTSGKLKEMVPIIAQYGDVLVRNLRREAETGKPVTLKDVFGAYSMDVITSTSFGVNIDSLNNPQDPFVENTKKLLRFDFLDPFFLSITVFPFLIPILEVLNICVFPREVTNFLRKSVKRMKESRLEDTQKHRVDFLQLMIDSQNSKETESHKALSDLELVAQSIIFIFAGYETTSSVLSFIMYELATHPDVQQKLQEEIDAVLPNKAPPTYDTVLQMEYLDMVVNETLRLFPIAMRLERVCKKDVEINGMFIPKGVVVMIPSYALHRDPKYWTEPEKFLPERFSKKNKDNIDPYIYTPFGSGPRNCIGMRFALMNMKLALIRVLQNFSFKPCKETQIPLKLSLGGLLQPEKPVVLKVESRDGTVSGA
# Sequence of Lysosomal acid glucosylceramidase (Homo sapiens) (P04062 whole entry, looked up): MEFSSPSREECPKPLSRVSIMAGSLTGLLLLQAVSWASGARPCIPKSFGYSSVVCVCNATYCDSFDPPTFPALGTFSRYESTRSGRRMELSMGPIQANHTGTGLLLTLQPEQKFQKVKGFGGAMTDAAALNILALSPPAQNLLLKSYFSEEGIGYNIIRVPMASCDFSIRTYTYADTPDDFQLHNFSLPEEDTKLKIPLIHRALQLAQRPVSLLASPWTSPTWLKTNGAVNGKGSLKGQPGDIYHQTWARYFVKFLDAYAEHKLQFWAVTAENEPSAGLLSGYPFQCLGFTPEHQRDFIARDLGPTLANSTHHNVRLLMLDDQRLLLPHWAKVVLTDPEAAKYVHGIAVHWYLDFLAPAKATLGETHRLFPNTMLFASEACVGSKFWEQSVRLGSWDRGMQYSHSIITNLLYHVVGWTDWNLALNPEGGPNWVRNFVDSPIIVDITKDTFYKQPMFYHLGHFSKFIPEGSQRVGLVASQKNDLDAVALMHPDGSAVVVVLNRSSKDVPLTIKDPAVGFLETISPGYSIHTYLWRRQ
# Sequence of 3',5'-cyclic-AMP phosphodiesterase 4B (Homo sapiens) (Q07343 whole entry, looked up): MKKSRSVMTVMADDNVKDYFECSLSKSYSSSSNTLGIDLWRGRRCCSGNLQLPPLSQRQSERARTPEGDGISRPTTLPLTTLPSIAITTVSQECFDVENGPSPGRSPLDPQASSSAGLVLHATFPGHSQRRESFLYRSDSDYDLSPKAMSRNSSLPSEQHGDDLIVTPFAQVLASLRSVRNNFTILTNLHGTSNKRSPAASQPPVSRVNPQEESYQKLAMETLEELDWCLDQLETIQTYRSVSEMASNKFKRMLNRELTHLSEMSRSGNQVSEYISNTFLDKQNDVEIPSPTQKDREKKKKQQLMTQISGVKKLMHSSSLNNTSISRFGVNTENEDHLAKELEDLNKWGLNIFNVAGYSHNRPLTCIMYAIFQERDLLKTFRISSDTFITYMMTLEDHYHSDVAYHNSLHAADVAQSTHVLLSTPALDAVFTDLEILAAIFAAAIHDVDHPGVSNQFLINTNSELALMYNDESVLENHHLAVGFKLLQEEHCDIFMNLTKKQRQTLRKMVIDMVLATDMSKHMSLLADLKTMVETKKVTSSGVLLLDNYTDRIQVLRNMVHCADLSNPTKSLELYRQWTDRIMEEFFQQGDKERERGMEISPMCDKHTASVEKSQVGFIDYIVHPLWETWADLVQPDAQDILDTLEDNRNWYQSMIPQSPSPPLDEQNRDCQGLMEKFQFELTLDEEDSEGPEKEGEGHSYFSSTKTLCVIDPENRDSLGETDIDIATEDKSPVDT
# Sequence of Cytochrome P450 2C19 (Homo sapiens) (P33261 whole entry, looked up): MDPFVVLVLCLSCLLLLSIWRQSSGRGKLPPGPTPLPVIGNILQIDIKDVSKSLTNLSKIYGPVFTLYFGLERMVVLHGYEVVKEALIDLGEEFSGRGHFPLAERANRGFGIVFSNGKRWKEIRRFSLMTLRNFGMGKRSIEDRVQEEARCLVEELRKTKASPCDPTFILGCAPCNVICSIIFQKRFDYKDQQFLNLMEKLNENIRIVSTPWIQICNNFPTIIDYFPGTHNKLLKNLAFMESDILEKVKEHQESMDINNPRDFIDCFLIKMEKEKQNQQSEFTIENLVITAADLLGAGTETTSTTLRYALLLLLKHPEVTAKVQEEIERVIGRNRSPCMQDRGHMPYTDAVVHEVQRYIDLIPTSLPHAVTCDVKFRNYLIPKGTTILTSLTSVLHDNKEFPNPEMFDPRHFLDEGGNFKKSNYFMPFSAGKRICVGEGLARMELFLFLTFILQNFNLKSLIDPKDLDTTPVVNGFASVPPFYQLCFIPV
# Sequence of Ubiquitin carboxyl-terminal hydrolase 1 (Homo sapiens) (O94782 whole entry, looked up): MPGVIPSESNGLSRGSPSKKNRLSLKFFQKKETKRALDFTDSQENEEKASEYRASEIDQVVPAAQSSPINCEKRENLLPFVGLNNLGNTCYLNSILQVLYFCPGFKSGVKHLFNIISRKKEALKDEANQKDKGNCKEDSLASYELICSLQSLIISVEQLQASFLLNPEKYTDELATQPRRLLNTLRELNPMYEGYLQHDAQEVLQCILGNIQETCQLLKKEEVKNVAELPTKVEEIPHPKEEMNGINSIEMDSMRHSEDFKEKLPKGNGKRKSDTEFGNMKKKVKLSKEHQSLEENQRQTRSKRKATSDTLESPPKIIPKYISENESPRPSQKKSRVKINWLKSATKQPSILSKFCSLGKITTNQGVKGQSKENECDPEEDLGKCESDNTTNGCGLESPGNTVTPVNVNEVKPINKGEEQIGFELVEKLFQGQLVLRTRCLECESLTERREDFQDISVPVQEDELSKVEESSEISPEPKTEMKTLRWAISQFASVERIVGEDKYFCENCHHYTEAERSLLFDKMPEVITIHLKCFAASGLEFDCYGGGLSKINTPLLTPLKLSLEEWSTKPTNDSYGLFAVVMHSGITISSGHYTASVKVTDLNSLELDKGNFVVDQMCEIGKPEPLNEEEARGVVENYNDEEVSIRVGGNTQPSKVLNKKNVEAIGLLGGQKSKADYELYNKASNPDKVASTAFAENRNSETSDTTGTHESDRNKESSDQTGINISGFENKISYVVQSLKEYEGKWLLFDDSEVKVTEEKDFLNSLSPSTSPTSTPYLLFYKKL
SMILES,Potency [1],"activity change, negative = inhibition [2]",Potency [3],Potency [4],Potency [5],Potency [6],outcome [7],Potency [8],"activity change, negative = inhibition [9]","activity, negative = inhibition [10]",Potency [11],Potency [12],activation [6],Potency [13],Potency [14],Potency [15],Potency [16]
CCNc1ncc2nc(-c3ccccc3)c(=O)n(-c3ccc(OC)cc3)c2n1,> 11.4 µM,27.6%,> 9.22 µM,> 46 µM,inactive,3.16 µM (active),inactive,,,,,,,,,,
CC(=O)N1CCC2(CCCN(c3cccc(-c4ccccc4)c3)C2)CC1,> 11.4 µM,,,> 46 µM,inactive,,inactive,5.01 µM (active),-0.641%,-8.45%,inactive,inactive,,,,,
Cn1c(=O)cnc2cnc(Nc3ccccc3)nc21,> 11.4 µM,,> 9.22 µM,> 46 µM,,,inactive,2 µM (active),-6.55%,-16.6%,,inactive,,,,,
N#Cc1cccc(NC(=O)N2CCCC3(CCN(C(=O)c4ccncc4)CC3)C2)c1,> 11.4 µM,-9.49%,,> 46 µM,inactive,,inactive,,,1.51%,inactive,,-1.72%,,,,
Cc1cccc(CNc2ncncc2-c2cccc(NS(C)(=O)=O)c2)c1,> 11.4 µM,,,> 46 µM,inactive,,inactive,12.6 µM (active),8.42%,0.163%,inactive,inactive,,0.158 µM (active),6.31 µM (active),inactive,inactive
O=C(c1ccncc1)N1CCC2(CC1)CN(c1ccc(-c3ccccc3)cc1)C2,> 11.4 µM,,,> 46 µM,inactive,,inactive,inactive,17.4%,-19.8%,inactive,inactive,,,,,
O=c1c(-c2cccs2)nc2cnc(Oc3ccccc3)nc2n1-c1ccccc1,> 11.4 µM,3.02%,> 9.22 µM,> 46 µM,inactive,2.51 µM (active),inactive,,,,,,,,,,
CCNc1ncc2nc(-c3ccc(Cl)cc3)c(=O)n(C3CC3)c2n1,> 11.4 µM,,> 9.22 µM,> 46 µM,inactive,0.398 µM (active),inactive,0.501 µM (active),-4.85%,,inactive,,,,,,
